Compound activity: PubChem BioAssay, National Center for Advancing Translational Sciences (NCATS)
LmPK inh: blocks Leishmania mexicana pyruvate kinase activity; Q27686; purified LmPK, Kinase-Glo ATP luminescence, 1 h; Potency, µM (doses to about 57.5 µM), most hits filed as inhibitors; 290,000 tested, 0.37% active; AID 1721
Target sequence (Q27686 whole entry, looked up): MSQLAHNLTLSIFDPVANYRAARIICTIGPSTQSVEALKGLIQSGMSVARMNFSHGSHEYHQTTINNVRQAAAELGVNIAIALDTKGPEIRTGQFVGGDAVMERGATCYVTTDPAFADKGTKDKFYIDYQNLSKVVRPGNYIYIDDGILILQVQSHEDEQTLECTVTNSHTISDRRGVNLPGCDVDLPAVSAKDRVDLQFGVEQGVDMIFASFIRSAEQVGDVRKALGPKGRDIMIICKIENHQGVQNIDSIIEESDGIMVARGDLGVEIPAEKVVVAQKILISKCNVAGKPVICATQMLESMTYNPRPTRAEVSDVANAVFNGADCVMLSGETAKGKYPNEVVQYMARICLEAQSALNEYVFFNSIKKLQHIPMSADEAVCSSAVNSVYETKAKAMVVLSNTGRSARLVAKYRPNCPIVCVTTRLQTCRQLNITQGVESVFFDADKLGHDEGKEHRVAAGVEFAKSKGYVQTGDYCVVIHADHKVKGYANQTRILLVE
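0.1 nM LmPK, 0.5 mM PEP, 0.1 mM ADP; 50 mM imidazole pH 7.2, 7 mM MgCl2, 50 mM KCl; 1 h RT. Kinase-Glo luminescence readout, normalized to no-enzyme (full inhibition) and uninhibited wells.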
Cycloheximide cs: counter-screen hit for Shiga toxin inhibitors, cycloheximide; max response, %; cell reporter, cycloheximide protein synthesis inhibition counterscreen; 300,000 tested, 12% active; in the data active means max response mostly above about 13%, no sharp cut-off; inactive means mostly below about 14%; further: read at 38.3 µM for the half of the compounds with a filed dose
Shiga inhibitor: Shiga toxin inhibition; Vero cells, Shiga toxin protein synthesis inhibition reporter; AID 2315; inhibition, % at 38.7 µM; 290,000 tested, 9.2% active; in the data active means inhibition mostly above about 28%, no sharp cut-off; inactive means mostly below about 43%
Pf growth 48h: inhibits P. falciparum growth in the first generation, 48 h; 310,000 tested, 5.9% active; Potency, µM (highest dose often 28.7 µM), actives largely listed as inhibitors; P. falciparum luciferase growth in erythrocytes, 48 h
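Read-out is firefly luciferase luminescence from an integrated reporter in P. falciparum, so falling signal marks reduced parasite growth. Infected erythrocytes were at 2% hematocrit and 0.1% parasitemia (final) in Albumax-supplemented RPMI 1640.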
Pf growth 96h: inhibits malaria parasite growth, 96 h | P. falciparum luciferase reporter growth, 96 h | Potency, µM (series often up to 28.7 µM), hits mostly inhibitors | 320,000 tested, 6.9% active | AID 504834
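Parasite growth measured via integrated firefly luciferase reporter in P. falciparum. Infected erythrocytes at 2% hematocrit, 0.05% parasitemia final were treated 96 hours at 37 C under 5% CO2, and luminescence was read.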
Large screens that a line does not name were inactive. Hits are enriched below; roughly 22% of the tested compounds scored in any of these assays. Unless noted, the call rests on the fitted dose curve; in most records, active means well fitted inhibition curve with a large enough effect; inconclusive means small, poorly fitted or top-dose-only effect, or another doubt; inactive means no such curve, though single readings can be large or run the other way.

CC(=O)Nc1nc(-c2ccccc2)c(-c2ccccc2)o1	none
O=C(OCc1ccccn1)C1CCN(C(=O)c2ccc(Cl)cc2)CC1	Pf growth 48h inconclusive (no result: LmPK inh, Cycloheximide cs, Shiga inhibitor)
O=C(C1CC(=O)N(c2ccc(Cl)cc2)C1)N1CCN(Cc2ccc3c(c2)OCO3)CC1 (centres undefined)	none
CCn1c(-c2ccccc2SC)n[nH]c1=S	Pf growth 96h inconclusive
Cc1ccccc1NC(=O)CSc1nc2ccccc2o1	Cycloheximide cs 23.2, Shiga inhibitor 63.1 (no result: Pf growth 96h)
Cc1cc(C(=O)Nc2cccc(S(=O)(=O)N3CCCCC3)c2)c2ccccc2n1	Pf growth 48h inconclusive, Pf growth 96h inconclusive
Cc1cc2occ(CC(=O)NC3=NCCS3)c2cc1C(C)C	none
Cc1cccc(OCCSc2cc(C)nc(N)n2)c1	Pf growth 96h inconclusive
COc1cc(SC)ccc1C(=O)Nc1ccc(S(=O)(=O)N2CCCC2)cc1	none (no result: Pf growth 48h, Pf growth 96h)
Cc1cccn2c(CNCCc3ccccn3)c(C(=O)N3CCOCC3)nc12	Pf growth 48h inconclusive, Pf growth 96h 13.1µM
Cc1nn(CC(O)COc2ccc3c(c2)CCC3)c(C)c1C (centres undefined)	none (no result: Pf growth 96h)
CN(CC(=O)Nc1ccccc1C(=O)NC1CC1)Cc1ccco1	none (no result: LmPK inh, Cycloheximide cs, Shiga inhibitor)
Cc1cccn2cc(-c3ccc(S(=O)(=O)N4CCOCC4)cc3)nc12	none
CC(=O)Nc1ccc(S(=O)(=O)Nc2nnc(C(C)(C)C)s2)cc1	none (no result: Pf growth 48h, Pf growth 96h)
COc1ccc(CNC(=S)NC(C)CCc2ccccc2)cc1 (centres undefined)	Pf growth 48h inconclusive
CN(CC(=O)Nc1ccccc1Br)C(=O)CCc1ccccc1	none
Cc1ccc(S(=O)(=O)NCl)cc1	none (no result: LmPK inh, Cycloheximide cs, Shiga inhibitor)
O=C(O)c1ccc(-c2ccc(-c3ccccc3)cc2)o1	none (no result: LmPK inh, Pf growth 48h, Pf growth 96h)
CCCCOC(=O)Nc1cccc(C(=O)OCC)c1	Cycloheximide cs 21, Shiga inhibitor 83
Cc1ccn(C(=O)c2ccc(NC(=O)C3CC3)cc2)n1	none
CC1=C(C(=O)Nc2cccnc2)C(c2cccnc2)n2nc(-c3cccs3)nc2N1 (centres undefined)	Pf growth 96h 9.28µM
CSCC[C@H](NC(=O)[C@@H]1CCCN1C(=O)CNC(=O)[C@H](CCCCN)NC(=O)[C@H](Cc1cnc[nH]1)NC(=O)[C@H](CO)NC(=O)[C@H](CC(C)C)NC(=O)[C@H](CCCNC(=N)N)NC(=O)[C@@H]1CCCN1C(=O)[C@H](CCCNC(=N)N)NC(=O)[C@H](CCC(N)=O)NC(=O)[C@H](CCCNC(=N)N)NC(=O)[C@H](CCCNC(=N)N)NC(=O)[C@H](Cc1ccccc1)NC(=O)[C@@H](N)CCCCN)C(=O)N1CCC[C@H]1C(=O)N[C@@H](Cc1ccccc1)C(=O)O	none (no result: LmPK inh, Pf growth 48h, Pf growth 96h)
Cc1ccc(S(=O)(=O)N2[C@@H](c3cccc(Cl)c3)C(C(=O)O)=CC[C@H]2c2cccc(Cl)c2)cc1	Pf growth 48h inconclusive (no result: LmPK inh, Cycloheximide cs, Shiga inhibitor)
COc1ccc(CNC(=O)NC2CCCCC2)cc1	Cycloheximide cs 26, Shiga inhibitor 33
CN1CCc2cc3c(c4c2[C@H]1[C@H](O)c1ccccc1-4)OCO3	Pf growth 48h 1.65µM, Pf growth 96h inconclusive
CC(=O)c1cccc(Nc2nc(-c3cccc([N+](=O)[O-])c3)cs2)c1	Cycloheximide cs 38.2, Shiga inhibitor 103.3
Cc1ccc(-n2c(C)cc(C(=O)COC(=O)c3ccc[nH]c3=O)c2C)cc1	Cycloheximide cs 40.5, Shiga inhibitor 57.9, Pf growth 96h inconclusive
Cc1cc(C)c(C(=O)C(C)OC(=O)c2ccccn2)cc1C (centres undefined)	none
Cc1ccc(S(=O)(=O)N2[C@@H](c3cccc(Cl)c3)C(C(=O)O)=CC[C@H]2c2ccc3c(c2)OCO3)cc1	Pf growth 48h 9.3µM, Pf growth 96h inconclusive (no result: LmPK inh, Cycloheximide cs, Shiga inhibitor)
CC(=O)N1N=C(c2cccc(NS(=O)(=O)c3ccc(C)cc3)c2)CC1c1ccco1 (centres undefined)	Pf growth 48h inconclusive, Pf growth 96h inconclusive
COc1ccccc1-c1coc2c(CN3CCC(C)CC3)c(O)ccc2c1=O	Pf growth 48h 12µM, Pf growth 96h inconclusive
CCC(=O)N(C)CCc1cc2c(c(OC)c1/C=N/NC(=O)c1ccccc1O)OCO2	none
Nc1c(Cl)ncnc1N/N=C/c1cccc(O)c1	Cycloheximide cs 26.4, Shiga inhibitor 49.7
COc1ccc(CCN2C(=S)N(c3ccc(Cl)cc3)C(=O)C2CC(N)=O)cc1OC (centres undefined)	Pf growth 48h 10µM, Pf growth 96h 12µM
O=c1cc(CSc2ccc(S(=O)(=O)N3CCCCC3)cn2)nc2sccn12	none
Cc1ccccc1C(=O)NC1CCN(Cc2nnnn2C2CCCC2)CC1	Pf growth 96h 6.57µM
O=C(COC(=O)C1CC1)NC(=O)c1ccccc1	none (no result: LmPK inh, Cycloheximide cs, Shiga inhibitor)
Cc1cc(C(=O)N2CCCC(C(=O)c3ccc(Oc4ccccc4)cc3)C2)n[nH]1 (centres undefined)	Pf growth 48h 10µM, Pf growth 96h inconclusive
CC(=O)Oc1cccc(NC(=O)c2cccc(C(=O)Nc3cccc(OC(C)=O)c3)c2)c1	Pf growth 96h inconclusive (no result: Shiga inhibitor)
Cc1ccc(C(=O)Nc2ncccc2C)cc1S(=O)(=O)N1CCCCC1	Pf growth 48h inconclusive (no result: LmPK inh, Cycloheximide cs, Shiga inhibitor)
CC(C)C[C@H](NC(=O)[C@H](Cc1cnc[nH]1)NC(=O)[C@@H](N)Cc1cnc[nH]1)C(=O)NCC(=O)NCC(=O)N[C@@H](C)C(=O)N[C@@H](CCCCN)C(=O)N[C@@H](CCC(N)=O)C(=O)N[C@@H](C)C(=O)NCC(=O)N[C@@H](CC(=O)O)C(=O)N[C@H](C(=O)O)C(C)C	none (no result: LmPK inh, Pf growth 48h, Pf growth 96h)
COC(=O)CCC(=O)NNC(=O)C1CC1(c1ccccc1)c1ccccc1 (centres undefined)	Pf growth 96h 10µM
Cc1ccc(NC(=S)Nc2cc(-c3ccccc3)[nH]n2)cc1Cl	Cycloheximide cs 13.4, Shiga inhibitor 48.3, Pf growth 48h inconclusive
O=C(Nc1c[nH]c2c(Cl)cccc2c1=O)N1CCN(c2ccccn2)CC1	Cycloheximide cs 16, Pf growth 96h inconclusive
Nc1nonc1-n1nnc(C(=O)N/N=C/c2ccc(OCc3cccc(Cl)c3)cc2)c1CN1CCCCC1	Cycloheximide cs 26.6
O=C(NC(=S)NCc1ccccc1)c1cccs1	none
COc1ccc(OCC(O)COc2ccc(OC)cc2)cc1	none
O=C1COc2ccc(N3C(=O)c4ccccc4C3=O)cc2N1	none
C/C(=N/OC(=O)c1ccc(C)cc1)c1ccc(N2C(=O)C3CCCCC3C2=O)cc1 (centres undefined)	none
Cc1cccc(-c2nc(S(=O)(=O)c3ccc(F)cc3)c(NCCCN3CCOCC3)o2)c1	Pf growth 48h inconclusive, Pf growth 96h 13.1µM
C[C@]1(C(=O)NCCN2CCOCC2)C=C[C@@H](Cc2ccccc2)N1C(=O)c1ccccc1	none
COc1cc(SC)ccc1C(=O)Nc1ccc(C)cc1	Cycloheximide cs 36, Shiga inhibitor 69, Pf growth 96h inconclusive
O=C(N/N=C/c1cccnc1)c1ccc2ccccc2c1O	Cycloheximide cs 20, Shiga inhibitor 38
O=C(NC1CCCCC1)C(=S)NCc1ccccc1	Cycloheximide cs 21, Shiga inhibitor 83
CCOC(=O)C1CCN(C(=O)CN(c2ccc(OC)cc2)S(=O)(=O)c2c(C)nn(C)c2C)CC1	Pf growth 96h 7.4µM (no result: Pf growth 48h)
COc1ccc(CCNC(=O)Cc2ccsc2)cc1	none
CCOC(=O)C(NC(=O)NCc1ccccc1OC)(OCC)C(F)(F)F (centres undefined)	Pf growth 96h inconclusive
N#Cc1ncc(-c2ccc3c(c2)OCCOCCOCCOCCOCCO3)nc1C#N	Pf growth 48h inconclusive, Pf growth 96h 11.7µM
